Screening results: PubChem, National Center for Advancing Translational Sciences (NCATS)
SARS PLpro yeast = SARS-CoV PLP inhibition in yeast | hit rate 0.19% among 330,000 | AID 485353 | Potency, µM (doses to about 32.9 µM), for the others: at the top dose activity, positive = growth rescue, usual class: activators | S. cerevisiae expressing SARS-CoV PLpro, growth rescue; calls by dose curve; also: 0% is about no effect; nearly all actives have a fitted effect of over 55% in size
AMA1 RON2 block = disrupts binding of P. falciparum AMA1 to RON2 | AlphaScreen AMA1-biotinylated RON2 peptide binding | Potency, µM (highest dose often 58.2 µM), for inactives: at the top dose activity change, negative = inhibition, usual class: inhibitors | hit rate 0.2% among 360,000 | AID 720542;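 also: 0% = vehicle wells and -100% = peptide control; nearly all actives have a fitted effect of over 45% in size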
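AMA1 (3D7) with his tag at 25 nM final met compounds first, then biotinylated RON2 peptide at 25 nM; detection used donor plus acceptor beads, 10 µg/mL apiece, read by AlphaScreen after 30 min at room temperature.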
Pf growth 96h = P. falciparum growth inhibition at 96 hour, primary screen for plastid delayed-death inhibitors; P. falciparum luciferase reporter growth, 96 h; Potency, µM (series often up to 28.7 µM), without a hit: at the highest dose activity change, negative = inhibition, hits mostly inhibitors; hit rate 6.9% among 320,000; also: % is scaled to controls: 0 for no effect and ±100 for the full control effect
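Two-generation exposure (96 h) targets delayed-death phenotype. Reporter parasites carrying integrated firefly luciferase, in red cells at 2% hematocrit and 0.05% parasitemia final, kept at 37 C, 5% CO2; luminescence loss indicates inhibition.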
Pf growth 48h = inhibits P. falciparum growth in the first generation, 48 h; hit rate 5.9% among 310,000; AID 504832; Potency, µM (titrated, usually from 28.7 µM), inactives show at the top dose activity change, negative = inhibition, most hits filed as inhibitors; P. falciparum luciferase growth in erythrocytes, 48 h; also: % is scaled to controls: 0 for no effect and ±100 for the full control effect
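In quantitative HTS format, infected erythrocytes bearing luciferase-reporter parasites were treated for a single generation at 37 C. Luminescence after adding detection reagent served as the growth measure.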
* = called active by the depositor; [ ] = another dose, or the depositor's remark. Hits are enriched below; roughly 9.4% of the tested compounds scored in any of these assays. Unless noted, calls follow the shape of the dose curve; as a rule, active = well fitted curve in the direction sought with a large enough effect; inconclusive = small, poorly fitted or top-dose-only effect, or another doubt; inactive = no such curve, though single readings can be large; an effect the other way counts as inactive or inconclusive. Potency is read from the fitted curve at half-maximal effect.

What do the screens show for `CSc1nnc(-c2cc3ccccc3cc2O)n1C`?
SARS PLpro yeast: inconclusive; AMA1 RON2 block: 7.7%; Pf growth 48h: 2.08µM*

What do the screens show for `CCOc1ccc(S(=O)(=O)N2CCCCC2)cc1NC(=O)CN1C(=O)NC(C)(c2ccccc2)C1=O` (stereo not drawn)?
SARS PLpro yeast: -4.3%; AMA1 RON2 block: 3.2%; Pf growth 96h: inconclusive; Pf growth 48h: inconclusive

What do the screens show for `COc1cc(NCc2ccc3nc(N)nc(N)c3c2C)cc(OC)c1OC`?
Pf growth 96h: 0.0048µM*; Pf growth 48h: 0.006µM*

How did NC(=O)C1CCN(C(c2ccccc2)c2nnnn2C2CCCC2)CC1 (stereo not drawn) do in these assays?
SARS PLpro yeast: 4.5%; AMA1 RON2 block: 10.8%; Pf growth 96h: -14.2%; Pf growth 48h: -25.2%

Results for Cc1cccc(-c2nnc(SCC3CNC(=O)O3)n2-c2ccc(Cl)cc2)c1 (stereo not drawn) ?
SARS PLpro yeast: 1.4%; AMA1 RON2 block: 38.4%; Pf growth 96h: -16.9%; Pf growth 48h: -7.6%

Results for Cc1ccc(C)c(NC(=S)N(CCc2ccncc2)C(C)C)c1 ?
SARS PLpro yeast: -2.0%; AMA1 RON2 block: -5.7%; Pf growth 96h: 20.9%; Pf growth 48h: -18.3%

How did C/C(=N\NC(=O)C1(C)CC1(Br)Br)c1ccc(NC(=O)C2CCC2)cc1 (stereo not drawn) do in these assays?
SARS PLpro yeast: -7.7%; AMA1 RON2 block: 36.2%; Pf growth 96h: 5.22µM*; Pf growth 48h: inconclusive

How did CCOCCCNC(=O)c1cn(CC)c2ccc(S(=O)(=O)N3CCCC3)cc2c1=O do in these assays?
SARS PLpro yeast: 10.2%; AMA1 RON2 block: 11.3%; Pf growth 96h: -19.4%; Pf growth 48h: -1.5%

How did CCOc1ccc(C2NC(=O)c3sc(=S)n(-c4ccccc4)c3N2)cc1 (stereo not drawn) do in these assays?
SARS PLpro yeast: -3.3%; AMA1 RON2 block: -10.5%; Pf growth 96h: 5.86µM*; Pf growth 48h: 4.15µM*

How did O=C(c1ccc(Cl)cc1)N1CCCC(C(=O)N2CCCCC2)C1 (stereo not drawn) do in these assays?
SARS PLpro yeast: 17.3%; AMA1 RON2 block: 10.8%; Pf growth 96h: 33.4%; Pf growth 48h: 7.0%

What do the screens show for `CCCc1cc(=O)oc2cc(C)cc(OCC(=O)NC3CC3)c12`?
SARS PLpro yeast: -4.0%; AMA1 RON2 block: -3.0%; Pf growth 96h: 2.08µM*; Pf growth 48h: 1.65µM*

Results for COc1ccc(C2(CNC(=O)/C=C\c3ccco3)CCCC2)cc1OC ?
SARS PLpro yeast: -2.9%; AMA1 RON2 block: 7.7%; Pf growth 96h: inconclusive; Pf growth 48h: 11.7µM*

Results for Cc1ccc2sc(NNC(=O)c3cc(-c4cccs4)nc4ccccc34)nc2c1C ?
SARS PLpro yeast: 15.7%; Pf growth 96h: 10.4µM*; Pf growth 48h: inconclusive

What do the screens show for `CCOc1cc(C(=O)Nc2ccc(C)cc2O)ccc1OCC(=O)N1CCOCC1`?
AMA1 RON2 block: 3.3%; Pf growth 96h: inconclusive; Pf growth 48h: inconclusive

How did CC(C)(C)n1nnnc1C(c1cc2cc3c(cc2[nH]c1=O)OCO3)N1CCN(c2ccccc2)CC1 (stereo not drawn) do in these assays?
SARS PLpro yeast: -5.1%; AMA1 RON2 block: 1.3%; Pf growth 96h: -20.7%; Pf growth 48h: 1.65µM*

Results for Cc1cc(Oc2ccc(=O)n(C)n2)nc(Oc2ccc(=O)n(C)n2)n1 ?
SARS PLpro yeast: -2.7%; AMA1 RON2 block: 4.4%; Pf growth 96h: 10.4µM*; Pf growth 48h: 5.5%

How did Cc1ccc2c(c1)sc1nc(=O)n(-c3ccccc3)c(=O)n12 do in these assays?
SARS PLpro yeast: 0.2%; AMA1 RON2 block: -3.1%; Pf growth 96h: 138.7%; Pf growth 48h: 406.2%

How did Nc1ccc(Oc2ccccc2-c2ccccc2)cc1 do in these assays?
AMA1 RON2 block: 22.4µM*

Results for O=C(Nc1ccc(N2CCOCC2)cc1)c1cc(-c2ccncc2)nc2ccccc12 ?
SARS PLpro yeast: -0.8%; AMA1 RON2 block: 0.0%; Pf growth 96h: inconclusive; Pf growth 48h: inconclusive

Results for CN=c1sc2ccccc2n1CC(O)c1ccccc1 (stereo not drawn) ?
SARS PLpro yeast: 1.1%; AMA1 RON2 block: 3.7%; Pf growth 96h: 24.6%; Pf growth 48h: inconclusive

What do the screens show for `COc1cc(NC(=O)C2CCC(CNc3c(N4CCC(C)CC4)c(=O)c3=O)CC2)cc(OC)c1` (stereo not drawn)?
SARS PLpro yeast: -1.7%; AMA1 RON2 block: -7.8%; Pf growth 96h: -26.6%

Results for O=C(Cn1ncc(Cl)c(Cl)c1=O)NCC1CCCCC1 ?
SARS PLpro yeast: -32.1%; AMA1 RON2 block: 8.3%; Pf growth 96h: -2.9%; Pf growth 48h: -18.2%

How did O=c1c2ccccc2nc(/C=C/c2cccc(Br)c2)n1CCCO do in these assays?
SARS PLpro yeast: -4.6%; AMA1 RON2 block: 6.5%; Pf growth 96h: 13.1µM*; Pf growth 48h: inconclusive

Results for C=CCc1cccc([C@@H]2[C@@H](C)CC[C@H]3C(=O)N4[C@@H](c5cc(OC)c(OC)c(OC)c5)c5[nH]c6ccccc6c5C[C@H]4C(=O)N23)c1 ?
SARS PLpro yeast: 0.2%; Pf growth 96h: inconclusive; Pf growth 48h: 4.15µM*

Results for CCOC(=O)c1cc(-c2nnc(SCC(=O)Nc3ccc(F)cc3)o2)c(C)nc1C ?
SARS PLpro yeast: -8.6%; AMA1 RON2 block: 3.8%; Pf growth 96h: 11.7µM*

What do the screens show for `O=C(Nc1ccccc1)N1CCC(=S)Nc2ccccc21`?
SARS PLpro yeast: 1.8%; AMA1 RON2 block: 22.8%; Pf growth 96h: -5.1%; Pf growth 48h: -8.2%

What do the screens show for `CCC(C(=O)NCCC1=CCCCC1)n1nc(C)c2c(C)n(-c3ccccc3)nc2c1=O` (stereo not drawn)?
SARS PLpro yeast: -0.3%; AMA1 RON2 block: 15.9%; Pf growth 96h: 11.7µM*; Pf growth 48h: inconclusive

What do the screens show for `N#CC1=C(N)Oc2n[nH]c(-c3ccc(F)cc3)c2C1c1cccnc1` (stereo not drawn)?
SARS PLpro yeast: -3.8%; AMA1 RON2 block: 8.8%; Pf growth 96h: 5.86µM*

What do the screens show for `CCCCC(=O)NC(Nc1sc2c(c1C(N)=O)CCCC2)(C(=O)OCC)C(F)(F)F` (stereo not drawn)?
SARS PLpro yeast: 8.3%; AMA1 RON2 block: -4.3%; Pf growth 96h: inconclusive; Pf growth 48h: 0.3%

What do the screens show for `COc1ccc(CCNC(=O)CCn2c(=O)[nH]c3cc(OC)c(OC)cc3c2=O)cc1OC`?
SARS PLpro yeast: 7.3%; AMA1 RON2 block: 0.0%; Pf growth 96h: 2.7%; Pf growth 48h: inconclusive

How did CCC1CCc2sc(C(=O)NCC(c3ccc(OC)cc3)N3CCOCC3)cc2C1 (stereo not drawn) do in these assays?
SARS PLpro yeast: -4.0%; AMA1 RON2 block: -3.1%; Pf growth 96h: inconclusive; Pf growth 48h: 11.7µM*

How did Cc1ccc(C(=O)N/C(=C/c2cccs2)C(=O)N2CCCCCC2)cc1 do in these assays?
SARS PLpro yeast: -4.6%; AMA1 RON2 block: -4.1%; Pf growth 96h: -1.7%; Pf growth 48h: -3.2%

How did COc1cc(C2c3[nH]c4ccccc4c3C[C@@H]3C(=O)N(Cc4ccco4)CC(=O)N23)cc(OC)c1OC (stereo partly drawn) do in these assays?
SARS PLpro yeast: 1.7%; AMA1 RON2 block: -6.3%; Pf growth 96h: 3.7µM*; Pf growth 48h: 2.33µM*

How did Cc1cc(C)c[n+](CC(=O)c2ccc(NC(=O)c3ccccc3)cc2)c1 do in these assays?
SARS PLpro yeast: 0.3%; AMA1 RON2 block: 2.0%; Pf growth 96h: 26.9%; Pf growth 48h: inconclusive
